Source: PubChem BioAssay
TIM10 inh = inhibits growth of TIM10 yeast strain; S. cerevisiae TIM10 strain growth, BacTiter-Glo luminescence, 24 h; inhibition, % at 10 µM; 1.4% of 330,000 active; AID 463195;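 active = inhibition of 40% or more at the single tested concentration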;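 also: wild-type TIM10 isogenic control strain grown at permissive 25 °C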
V-ATPase pHluor = regulators of yeast V-ATPase proton transport | AID 504577 | S. cerevisiae, pHLuorin cytosolic pH fluorescence | 0.37% of 350,000 active | response, % at 10 µM; in the data active = response mostly above about 7.3%, no sharp cut-off; inactive = mostly below about 5.4%; also: actives read high
PfHsp90 yeast 2 = inhibits growth of yeast expressing Plasmodium falciparum Hsp90 | inhibition, % at 9.4 µM | S. cerevisiae expressing PfHsp90, BacTiter-Glo ATP, 48 h; yeast lacking PDR1 and PDR3 efflux regulators | 0.32% of 310,000 active;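 active = every replicate shows inhibition above about 80%, whatever the replicate mean, limit read from the data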;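 also: 0% = DMSO neutral controls and 100% = 20 µM radicicol positive controls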
tim23-1 inh = growth inhibitors of tim23-1 mutant yeast; S. cerevisiae tim23-1 growth, BacTiter-Glo luminescence, 24 h; inhibition, % at 20 µM; 1.3% of 330,000 active; AID 463212;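 active = growth inhibition of the mutant yeast at or above 50%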;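 also: temperature-sensitive mutant grown at 25 °C; plate controls were DMSO-treated mutant yeast for no effect and medium wells lacking yeast for full effect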
tim10-1 inh = growth inhibitors of tim10-1 mutant yeast; inhibition, % at 20 µM; S. cerevisiae tim10-1 ts strain growth, BacTiter-Glo, 24 h; AID 463190; 2.2% of 330,000 active;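 active = inhibition of at least 40%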;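 also: mutant grown at 25 °C; 0% = DMSO wells with yeast and 100% = wells holding no yeast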
TIM10 conf = TIM10 yeast growth inhibition, confirmed. shares compounds with TIM10 inh. S. cerevisiae tim10 strain growth, BacTiter-Glo luminescence, 24 h. inhibition, % at 10 µM. 63% of 4,600 active. AID 463215;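 active = inhibition of yeast growth at or above a set limit in either of two replicates at 10 µM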;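 also: this counterscreen used the strain with wild-type TIM10; 0% = yeast with DMSO and 100% = medium wells lacking yeast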
An asterisk follows results filed as active; · = no result given; ! = a repeat was not active. Compounds with a hit are over-represented: about 3.7% of the library has one in this group of screens.

SMILES | TIM10 inh | V-ATPase pHluor | PfHsp90 yeast 2 | tim23-1 inh | tim10-1 inh | TIM10 conf
COCCn1c(N)c(N(Cc2ccccc2)C(=O)CSCC(=O)Nc2ccc(C)cc2)c(=O)[nH]c1=O | 4 | 5 | · | 19 | 19 | ·
COc1ccc(-c2nn(-c3ccccc3)cc2/C=N/NC(=S)NC(C)C)cc1OC | 48* | 1 | -156 | 43 | 36 | 49*
Cc1ccccc1CNc1ccc(C(CC(N)=O)NC(=O)c2ccccc2)cc1[N+](=O)[O-] (configuration not stated) | 1 | -1 | 4 | 8 | 2 | ·
CCCCNC(=O)C(C#N)c1nc2ccccc2nc1N1CCN(Cc2ccc3c(c2)OCO3)CC1 (configuration not stated) | · | -5 | 8 | · | · | ·
CCCC(=O)Nc1cccc(-c2nc3ccccc3o2)c1 | 47* | 5 | -2 | -8 | 25 | 12
NNc1nc2c(-c3ccc(Cl)cc3)nnn2c2ccccc12 | 69* | -25 | 24 | 21 | 22 | 70*
Cc1cc(/C=C(\C#N)C(=O)NCc2ccco2)c(C)[nH]1 | -2 | -3 | 9 | 7 | 15 | ·
COc1ccc2c(c1)C(=NO)c1cc(OC)ccc1-2 | 45* | 7 | -6 | 10 | 38 | 38*
[N-]=[N+]=CC(=O)C(c1ccccc1)(c1ccccc1)c1ccccc1 | 22 | 2 | 11 | 20 | 14 | ·
CCOC1=C(C#N)CC2(CC1)c1ccccc1-c1ccccc12 | · | -4 | · | · | · | ·
NNC(=S)Nc1ccc(C(F)(F)F)cc1Cl | 44* | -2 | 8 | 38 | 31 | 12
CCOC(=O)Cc1csc(NC(=O)c2ccc3c(c2)OCO3)n1 | 43* | -2 | · | -12 | -20 | -3
Cc1ccc(O)c(O)c1 | -10 | · | · | 12 | 9 | ·
CC(C)(C)C1CCC(=NNC(=S)Nc2cccnc2)CC1 (configuration not stated) | 44* | 0 | 8 | 48 | 39 | 35*
COc1ccc(-c2cn(Cc3cccc(OC)c3)nn2)cc1 | 11 | -3 | -21 | 9 | 36 | ·
Cc1cc(Oc2nnnn2-c2ccccc2)ccc1Cl | 40* | -4 | · | 39 | 40 | 30*
COCCNC(=O)/C(C#N)=C/C=C/c1ccccc1 | 3 | -1 | 40 | 20 | 23 | ·
Cn1cc(C(=O)NCc2ccc(Cl)cc2)c(=O)c2cc(S(=O)(=O)N3CCOCC3)ccc21 | 10 | 0 | 11 | 3 | -7 | ·
Cc1cc(=O)oc2cc(O)c(N=Nc3ccccc3)cc12 | 1 | -1 | -25 | -17 | -13 | ·
CC(C)NC(=O)[C@]1(C)CCC[C@@]2(C)C3CC[C@@]4(C)C[C@]3(CCC21)CC4=O (some centres not stated) | 4 | -1 | 36 | 45 | 15 | ·
COc1cccc(Nc2nc3ccccc3n3cnnc23)c1 | -3 | -2 | -13 | 15 | 17 | ·
CCOC(=O)C1CCN(C(=O)C2CCC(=O)N(CC3CCCCC3)C2)CC1 (configuration not stated) | 7 | 2 | 20 | -7 | -19 | ·
COc1cccc(/C(C)=N/NS(=O)(=O)c2ccc(Cl)cc2)c1 | 11 | -1 | -3 | 26 | 28 | ·
Cc1ccccc1NC(=S)NC(=O)CCc1ccccc1 | 44* | 1 | -12 | 44 | 26 | 36*
COc1ccc(-n2cnc3cc(NC(=O)c4ccco4)ccc32)cc1 | 66* | 0 | 6 | 29 | 29 | 54*
SMILES | TIM10 inh | V-ATPase pHluor | PfHsp90 yeast 2 | tim23-1 inh | tim10-1 inh | TIM10 conf
Cc1nc2ccc(NC(=O)c3cccs3)cc2s1 | 46* | 1 | 15 | 48 | 18 | 27
CC(C)(C)OC(=O)NCc1ccc(CNC(=O)c2[nH]cnc2C(=O)NC2CCN(C(=O)OC(C)(C)C)CC2)cc1 | 6 | 1 | · | 15 | 16 | ·
Cn1c2ccc(Br)cc2c2nnc(SCC(=O)O)nc21 | 60* | 1 | -15 | 28 | 31 | 75*
CN1CCC(=NNC(=O)CN(c2ccc([N+](=O)[O-])cc2)S(=O)(=O)c2ccccc2)CC1 | 40* | 4 | 8 | 8 | 9 | 31*
Oc1ccc(/C=N/n2c3ccccc3c3ccccc32)cc1 | 44* | 0 | 26 | 37 | -4 | 75*
Cc1nn2c(-c3ccco3)nnc2c2ccccc12 | 62* | 2 | · | 43 | 36 | 48*
Cc1cc(-c2nnc(SCC(=O)Nc3ccc(C(F)(F)F)cc3)n2C)no1 | 8 | 1 | -4 | 4 | -1 | ·
Fc1ccc(-c2cc(C(F)(F)C(F)F)[nH]n2)cc1 | 15 | -1 | · | 28 | 30 | ·
Cc1c(Cl)cccc1NC(=S)NCCCN(C)C | 46* | 1 | 2 | 3 | 8 | -2
O=[N+]([O-])c1cccc(C(=Nc2ccccc2)NO)c1 | 6 | 2 | 2 | 7 | -3 | ·
CCOC(=O)c1c(CCl)nc2ccccc2c1-c1ccccc1 | -10 | -2 | -13 | 29 | -8 | ·
O=C1c2cccnc2C(=O)N1C1CCCCC1 | 5 | 6 | 14 | 8 | 11 | ·
Cc1ccc(NC(=O)NCC2CC2(Cl)Cl)cc1 (configuration not stated) | -23 | 7 | 43 | 4 | -16 | ·
CCCc1cc(=O)[nH]c(SCC(=O)Nc2ccc(OC)c(S(=O)(=O)N3CCCCC3)c2)n1 | -4 | 0 | 2 | 1 | -7 | ·
S=C(NCc1ccccc1Cl)Nc1ccccc1Cl | 43* | 1 | -27 | 38 | 28 | 38*
CCOC(=O)CCS(=O)(=O)c1nc(-c2ccccc2)cc(C(F)(F)F)n1 | 52* | -3 | 3 | 21 | 18 | 58*
CN(Cc1ccccc1)C(=O)CCS(=O)(=O)c1ccc2c(c1)n(C)c(=O)c(=O)n2C | 40* | 2 | -6 | 7 | 14 | -10
CC(C)C(=O)Nc1ncc(Cc2ccc(Cl)cc2)s1 | 47* | -3 | -6 | 38 | 39 | 34*
CO/N=C(\c1nonc1N)N1CCN(c2ccc(Cl)cc2[N+](=O)[O-])CC1 | 43* | -2 | · | 36 | 27 | 31*
CCCCC(=O)NC(=S)Nc1ccccc1N1CCCCC1 | 44* | 1 | -30 | 44 | 37 | -33
c1ccc(N2CCN(c3nc(-c4ccccn4)nc4ccccc34)CC2)cc1 | 40* | -2 | -15 | -7 | 15 | 5
O=S(=O)(N1CCOCC1)N1CCOCC1 | -9 | 1 | -18 | -7 | -8 | ·
COc1cccc(NC(=O)CN(C)C(=O)c2ccc(Cl)c(S(=O)(=O)N3CCCCCC3)c2)c1 | -3 | 1 | -3 | 2 | 3 | ·
Cc1nc2ccc(NS(=O)(=O)c3ccc(F)cc3)cc2s1 | 60* | -1 | 0 | 9 | 3 | 0
Cc1ccc(N2C(=O)c3cccc(Oc4ccc(Cl)cc4)c3C2=O)c(C)c1 | 42* | 1 | -10 | 29 | 23 | 24
